What was measured:
Type in all cases: functional
[1] = target: Solute carrier family 2, facilitated glucose transporter member 1 (Homo sapiens) (UniProt P11166); assay: ST_JUDE_LEISH: Cytotoxicity at 2uM final concentration against transgenic Leishmania Mexicana promastigotes LmGLUT1 that are glucose transport deficient and complemented with the human glucose transporter GLUT1. Activity is measured by DNA content using SYBR green in vitro
[2] = target: Hexose transporter 1 (Plasmodium falciparum) (UniProt O97467); assay: ST_JUDE_LEISH: Cytotoxicity at 2uM final concentration against transgenic Leishmania Mexicana promastigotes LmPfHT that are glucose transport deficient and complemented with the Plasmodium falciparum hexose transporter. Activity is measured by DNA content using SYBR green in vitro
[3] = target: Glucose transporter (Leishmania mexicana) (UniProt O61059); assay: ST_JUDE_LEISH: Cytotoxicity at 2uM final concentration against transgenic Leishmania Mexicana promastigotes LmGT2 that are glucose transport deficient and complemented with the L. Mexicana glucose transporter 2. Activity is measured by DNA content using SYBR green in vitro

Solute carrier family 2, facilitated glucose transporter member 1 (Homo sapiens), sequence (P11166 whole entry): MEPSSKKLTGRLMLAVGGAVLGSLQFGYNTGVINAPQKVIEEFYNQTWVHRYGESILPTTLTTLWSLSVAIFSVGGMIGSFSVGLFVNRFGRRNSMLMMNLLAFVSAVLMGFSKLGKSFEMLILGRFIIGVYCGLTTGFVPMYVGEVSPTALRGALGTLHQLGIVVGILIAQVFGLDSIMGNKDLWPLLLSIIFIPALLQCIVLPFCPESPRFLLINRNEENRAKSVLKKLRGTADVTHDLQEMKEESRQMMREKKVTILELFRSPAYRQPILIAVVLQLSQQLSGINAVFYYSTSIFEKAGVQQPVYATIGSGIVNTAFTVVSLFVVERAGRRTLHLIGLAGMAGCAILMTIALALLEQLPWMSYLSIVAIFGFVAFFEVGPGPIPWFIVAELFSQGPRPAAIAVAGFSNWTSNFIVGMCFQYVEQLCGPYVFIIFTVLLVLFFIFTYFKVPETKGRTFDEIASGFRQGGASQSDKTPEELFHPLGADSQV

Compound	inhibition [1] [%]	inhibition [2] [%]	inhibition [3] [%]
O=C(Nc1ccc(F)cc1F)NC1CCN(c2ccnc3cc(Cl)ccc23)C1 (stereo unspecified)	6.88	7.63	6.34
COc1cc(NC(=O)c2cc([N+](=O)[O-])ccc2NC(=O)CNC2CCCCC2C)cc(OC)c1 (stereo unspecified)	7.57	2.04	1.96
Cc1cc(OCC2CCN(c3ncc(C(=O)NC4CC4)cc3Cl)CC2)ccc1F	1.62	1.07	-1.06
COc1ccc(-c2cnc(NCc3ccccc3)nc2)cc1CNC1CCN(C)CC1	-0.17	1.06	-0.94
OC(CNc1ccnc(Nc2ccccc2)n1)c1ccc(C(F)(F)F)cc1 (stereo unspecified)	5.97	5.69	1.23
CC(C)CNCc1ccc(-c2cccc(CN(CCN(C)C)C(=O)NCCc3ccccc3)c2)cc1	-0.22	1.83	0.23
CCOC(=O)c1nc2ccc(SC3CCCCC3)cn2c1Br	1.75	0.06	5.65
Cc1cc(C(=O)Nc2ccc(-c3ccccc3)cc2)no1	2.6	0.53	0.52
c1cc(-c2ccc(CNC3CC3)cc2)cc(-c2nc3ccccc3[nH]2)c1	4.18	1.98	0.68
Cc1cccc2nc(-c3cccc(-c4cccc(NC(=O)Nc5cccc(C#N)c5)c4)c3)[nH]c12	11.2	10.1	10.3
CCCCn1c(SC(C)C)nc2c(c1=O)C1(CCCCC1)Cc1ccccc1-2	4.14	4.8	3.66
COc1ccc(CCN2CCC(Nc3nc4ccccc4n3CCc3ccc(OC)cc3)CC2)cc1	4.38	-1.39	12.5
CCOC(=O)c1nc(-c2ccccc2)[nH]c1NC(=S)NC1CCCCC1	-0.61	-0.88	-6.59
O=C(N[C@@H](CC1CCCCC1)C(=O)NCCN1CCCC1)c1ccc(O)c(-c2ccc(Cl)c(Cl)c2)c1	0.12	0.41	0.58
COc1ccc2ncc(F)c([C@@H](O)CN3CCC(NCc4cc5c(cn4)OCS5)CC3)c2c1	5.71	1.41	4.52
CC(C)(C)c1nn(-c2ccccc2)c2[nH]c(=O)c(CNCc3ccc4c(c3)OCO4)cc12	6.79	3.28	3.39
Cc1ccc(C)c(S(=O)(=O)NCC2CCN(Cc3ccc(O)cc3)CC2)c1	41.3	7.78	-2.61
CS(=O)(=O)CCNCc1cccc(-c2cc3c(Nc4ccc5c(cnn5Cc5ccccc5)c4)ncnc3s2)c1	2.62	-0.73	0.63
CCOC(=O)c1c(NC(=O)c2ccccc2)sc2c(O)c(CN(CC)CC)ccc12	12	5.42	2.36
CCN(CC)CCN(Cc1ccc(-c2ccc(C(F)(F)F)cc2)cc1)C(=O)Cn1c(SCc2ccc(F)cc2)cc(=O)c2ccccc21	1.74	-0.14	1.57
CCOc1ccc(C(=O)Nc2nonc2-c2ccc(OC)c(OC)c2)cc1	-0.49	1.82	0.47
CCNc1cc(C(=O)N[C@@H](Cc2ccccc2)[C@H](O)CNC(C)(C)CCCC(C)C)cc(N2CCCCS2(=O)=O)c1	-0.28	0.88	-0.83
CNC(=O)c1ccc2nc(C3CC3)n(CC3CCN(S(=O)(=O)c4cccc(Cl)c4)CC3)c2c1	1.69	1.44	2.49
COc1cccc(CNC(=O)NC2CCN(c3ccnc(Nc4ccc(F)cc4)n3)C2)c1 (stereo unspecified)	-1.2	-0.35	-1.51

Compound	inhibition [1] [%]	inhibition [2] [%]	inhibition [3] [%]
COc1ccc(CCNc2nc(NCCc3cnc[nH]3)nc(NCc3cccc4ccccc34)n2)cc1OC	7.46	10.1	4.1
COc1ccc(NC(=O)Nc2cc(C)nc3cccnc23)cc1Cn1ccnc1	1.73	1.25	0.47
CC(C)Oc1cc2c(cc1NS(=O)(=O)c1ccc(-c3cccs3)cc1)CCN(C)CC2	5.11	2.07	1.94
COc1ccc(O)c(C(=O)c2cc(C(=O)NCCc3ccccc3)c(=O)n(CCc3ccccc3)c2)c1	4.48	3.07	5.64
COc1ccc(CNC2CCN(C)CC2)cc1-c1ccc(S(=O)(=O)NCCc2ccccn2)cc1	-0.85	0.85	-0.1
COc1cc(NCC(CN)Cc2ccc3c(c2)OCO3)nc2ccccc12 (stereo unspecified)	4.7	3.95	5.88
O=c1c2sc(-c3ccc(Cl)cc3)cc2ncn1Cc1ccc(OCCN2CCCC2)c2ccccc12	4.34	2.61	1.85
Cc1cccc2nc(-c3ccc(-c4cccc(NC(=O)NCc5cccc(F)c5)c4)s3)[nH]c12	-1.66	-0.47	-1.14
O=C(NCc1ccccc1)OC1CNCCC1c1ccc(C(O)Cc2ccccc2)cc1 (stereo unspecified)	1.68	1.62	2.32
CCc1sc(N2CCC(C)CC2)nc1C(=O)Nc1ccc(F)cc1C(F)(F)F	2.29	3.34	0.26
CN(C)CCNc1cc(-c2ccc3ccccc3c2)nc2ccccc12	1.3	2.94	-0.48
CNC(=O)c1ccccc1Nc1nc(Nc2ccc(N3CCN(C)CC3)nc2)ncc1C	12	11.3	9.03
Cc1ccc(C)c(NC(=O)Nc2ccc(C)c(-c3ccc(C(=O)Nc4ccncc4)cc3)c2)c1	6.08	3.66	2.82
CCN(CC)CC(O)c1cc(-c2ccc(C)cc2)nc2c(C)cc(C)cc12 (stereo unspecified)	3.3	3.65	-1.02
COC(=O)c1ccc2nc(-c3ccc(C(=O)NC4CCN(Cc5ccccc5)CC4)s3)[nH]c2c1	6.63	10.5	8.06
Cc1ccc(-c2cc3nc4c(c(NCCCn5ccnc5)n3n2)CCC4)cc1	2.77	1.6	0.92
Cc1[nH]cnc1CSCCN/C(=N\C#N)NCCCCCCCCN/C(=N/C#N)NCCSCc1nc[nH]c1C	2.45	2.15	2.98
NC(=O)c1ccccc1OCC(=O)Nc1cccc(-c2cccc(-c3nc4ccccc4[nH]3)c2)c1	0.34	1.07	-4.32
CCCCNCc1cc(Cl)c2ccccc2c1O	7.17	7.57	6.58
Cc1nc(O)c2c(ccc3ccc(CN(C)c4ccc(C(=O)N[C@@H](CCC(=O)O)C(=O)O)cc4)cc32)n1	-1.5	-0.69	-1.57
COc1ccc(CNCCc2cccs2)cc1-c1ccc(S(=O)(=O)NCCN2CCCC2)s1	4.99	5.45	4.66
COc1ccc2oc(=O)c(C#N)c(O)c2c1	-0.47	-0.32	0.54
COc1cc(C(=O)N2COCC(CCCN3CCC(N4CCCC4)CC3)(c3ccc(Cl)c(Cl)c3)C2)cc(OC)c1OC (stereo unspecified)	3.3	3.39	3.67
CCOC(=O)C1=C(C)NC2=C(C(=O)C(C(=O)OC)C(C)C2)C1c1cc(Br)c(OCC)c(OC)c1 (stereo unspecified)	8.37	6.84	6.67

Compound	inhibition [1] [%]	inhibition [2] [%]	inhibition [3] [%]
Cc1ccc2c(=NN=CC=Cc3ccccc3)cc(C)[nH]c2c1	1.49	5.52	2.88
CCCCNC(=N)Nc1ccc(OCCCOc2ccc(NC(=N)NCCCC)cc2)cc1	-1.92	-1.63	0.01
CC1CC(NCCCNc2cc(=O)c3ccccc3[nH]2)c2c(Cl)c(Cl)cc(Cl)c21 (stereo unspecified)	5.21	3.08	1.22
O=C(Nc1cccc(CN2CCCN(CC3CC3)CC2)c1)c1ccc(-c2ccccc2)cc1	3.62	4.69	-0.4
Cc1sc(CNCCCNc2cc(=O)c3ccccc3[nH]2)c(I)c1C	3.11	2.66	1.68
COc1ccc2c(c1)ncn2-c1cc(OCc2ccncc2Br)c(C(N)=O)s1	1.09	1.34	2.35
COc1ccc2nccc([C@@H](O)CN3CCC(NCc4nc5c(F)cccc5[nH]4)CC3)c2c1	1.46	0.84	-0.41
Cc1ccc(NC(=O)c2cccc(C#N)c2)cc1-c1ccc(C(=O)Nc2ccncc2)cc1	7.71	9.75	4.44
CN1CCN(c2ccnc3ccc(NC(=O)Nc4ccc5ccccc5c4)cc23)CC1	2.79	1.63	2.8
COc1ccc2[nH]c(C(=O)Nc3cccc(-c4ccc(CN(C)C)cc4)c3)cc2c1	3.16	1.78	-0.5
COc1ccc2c(c1)Nc1ccc(Cl)cc1C2N (stereo unspecified)	3.78	1.62	0.48
Cc1cc(F)ccc1N(c1nc(-c2cc(Cl)ccc2Cl)cs1)C1CCNC1 (stereo unspecified)	8.82	7.41	4.16
CN(C)CCCN(C)c1cccc2c1nc(-c1cccnc1)n2CCNCc1ccccc1	6.47	7.52	1.45
COc1ccc2nccc([C@@H](O)CN3CCC(c4cc(-c5ccc(Cl)cc5)[nH]n4)CC3)c2n1	64.9	78.2	81.2
Cc1ccc(C(=O)Nc2cc(C(F)(F)F)cc(C(F)(F)F)c2)cc1[N+](=O)[O-]	9.19	12.4	7.77
COc1ccc(-c2ccc(NC(=O)c3cccc(F)c3)cc2)cc1CNC(C)C	0.72	-0.6	-2.2
O=C(Nc1cc(F)cc(F)c1)N1CCOC(CCN2CCC(c3ccccc3)CC2)(c2ccc(Cl)c(Cl)c2)C1 (stereo unspecified)	4.27	2.5	2.87
O=C(/C=C/c1ccc(Cl)c(Cl)c1)N1CCCC(CCCN2CCC(c3c[nH]c4ccccc34)CC2)C1 (stereo unspecified)	4.23	3.51	-0.35
FC(F)(F)COc1ccc(CCNCCCCNCCc2ccc(OCC(F)(F)F)c3ccccc23)c2ccccc12	-0.09	12.3	1.09
CC(C)c1ccc(C=CC(=O)N2CCC(CCN3CCC(c4c[nH]c5ccccc45)CC3)CC2)cc1	-1.34	-1.09	-0.06
CS(=O)(=O)CCNc1nccc(N2CCc3ncnc(Nc4ccc(OCc5cccc(F)c5)c(Cl)c4)c3C2)n1	-1.94	-1.97	-1.99
CS(=O)(=O)N1CC2(CCN(CCC(NC(=O)NCc3ccc(Cl)c(Cl)c3)c3ccc(Cl)c(Cl)c3)CC2)c2ccccc21 (stereo unspecified)	0.66	-2.55	-1.75
CC(=O)Nc1cccc(C(=O)Nc2ccc(-c3cccc(-c4nc5cc(C(F)(F)F)ccc5[nH]4)c3)cc2)c1	2.13	0.32	-0.69
NCC1CCCN1Cc1ccc(-c2ccc(-c3nc4cc(F)ccc4[nH]3)cc2)cc1 (stereo unspecified)	8.49	5.64	4.54

Source: ChEMBL document CHEMBL3433997, “St. Jude Leishmania screening dataset” (2016)
